For 8 compounds, growth results are on record in PubChem BioAssay (NCI).

Experiment in all cases: NCI-60 one-dose screen, 48 h (100 = growth as untreated, 0 = no growth, -100 = all killed)
Conditions in all cases: 10 µM unless noted

For test [1], the system named is SK-MEL-2 melanoma.
For test [2], the system named is EKVX NSCLC.
Test [3] deals with SN12C renal.
Test [4] deals with UO-31 renal.
Test [5] deals with TK-10 renal.
Test [6] relates to ACHN renal.
Test [7] concerns CAKI-1 renal.
In test [8] the test system is A498 renal.
For test [9], the system named is CCRF-CEM leukemia.
Test [10] has as its system MOLT-4 leukemia.
In test [11] the test system is SR leukemia.
Test [12] deals with RPMI-8226 leukemia.
Test [13] deals with OVCAR-8 ovarian.
In test [14] the test system is OVCAR-5 ovarian.
Test [15] concerns OVCAR-4 ovarian.
The test system of test [16] is SK-OV-3 ovarian.
Test [17] concerns IGROV1 ovarian.
Test [18] deals with OVCAR-3 ovarian.
For test [19], the system named is HS 578T breast.
Test [20] has as its system NCI/ADR-RES ovarian.

Compounds without any hit were thinned out: in the full panel of roughly 83,000, 20% have a hit.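 96-well plates, one dose, 48 hours. Percent growth reported; active if below 10.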 A number with no mark means an inactive call. The source made the active and inactive calls.

With `COC(=O)c1c(C(=O)OC)c2ccc3c4ncccc4ccc3n2c1C(=O)c1ccc(C)cc1`, the growth is 83.2% in [1]; 83.2% in test [2]; 100% in test [3]; 74.3% in [4]; 93.4% in [5]; 77.1% in [6]. Also, the growth was 83.9% in [7]; 92.8% in [8]; 71.2% in test [9]; 73.3% in test [10]; 75.8% in test [11]; 84.1% in test [12]. For the same compound, the growth in test [13] is 82.7%; in test [14] it was 87.1%; in test [15], 90.9%; in test [16], 87.8%; in [17], 94.4%; in test [18], 102%. The growth in [19] was 96.3%; in test [20], 92.7%.

Regarding `CCOC(=O)c1c2c(n3ccc(NC(=O)CCN4CCCC4)cc13)C(=O)c1ncccc1C2=O`, the growth was 93.9% in test [1]; -49.2% (active) in [2]; -63.5% (active) in test [3]; 16.9% in test [4]; -92.2% (active) in test [5]; 13.6% in [6]. Moreover, the growth in [7] was 9.9% (active); in [8], 46.3%; in [9] it was -36.4% (active); in [10], -23% (active); in [11], -20.2% (active); in [12], -31.8% (active). In addition, the growth in test [13] is -33.3% (active); in test [14], -67.4% (active); in test [15] it was -68.1% (active); in [16], 74.4%; in test [17], -71.1% (active); in [18], -85.9% (active). Moreover, the growth in test [19] was -43.9% (active); in [20], 27.3%.

For `Cc1cc2nc(C(Cl)Cl)nc(-c3ccccc3)n2n1`, the growth is 110% in [1]; 61% in test [2]; 85.6% in test [3]; 75.1% in [4]; 59.2% in test [5]; 11.6% in test [6]. Moreover, the growth in test [7] was 35%; in [8], 20.8%; in test [9] it was 79.1%; in [10], 53.1%; in test [11], 20.6%; in test [12], 63%. For the same compound, the growth in [13] is 49.6%; in test [14], 78.8%; in test [15] it was 33.2%; in test [16] it was 60.6%; in test [17], 71.4%; in [18] it was 36.9%. Moreover, the growth in test [19] is 52.6%; in test [20], 48.6%.

For `CCNCCNc1c(C)c(-c2ccc(C(F)(F)F)cc2)c(C#N)c2nc3ccccc3n12`, the growth in test [1] is 102%; in test [2] it was 92.4%; in test [3], 67.2%; in test [4], 79.1%; in test [5], 109%; in test [6] it was 82.5%. Further, the growth in test [7] is 92.3%; in test [8], 69.6%; in test [9], 86.9%; in test [10] it was 90.9%; in test [11], -0.902% (active); in [12], 86.4%. The growth was 95.3% in test [13]; 104% in [14]; 88.2% in test [15]; 111% in test [16]; 78.9% in test [17]; 96.4% in test [18]. In addition, the growth in test [19] was 90.8%; in [20], 101%.

As to `O=C1Nc2ccccc2/C1=C/c1cccn1CCCCCCn1c2ccccc2c(=O)c2ccccc21`, the growth in test [1] was 86.3%; in test [2] it was 65.3%; in test [3], 93.6%; in test [4], 56.2%; in [5], 78.7%; in test [6], 89.7%. Moreover, the growth was 72.6% in [7]; 103% in test [8]; 49.8% in test [9]; 50.9% in [10]; 80.8% in [11]; 25.3% in test [12]. Besides, the growth in test [13] was 47.5%; in test [14] it was 82.2%; in test [15], 53.8%; in test [16], 87.2%; in [17] it was 88%; in test [18], 64.9%. Moreover, the growth is 96.3% in [19] and 71.8% in [20].

Take `CN(C)C(=S)NN=C(c1ccccn1)c1ccccn1`: the growth in [1] is 13.4%; in test [2], -15.7% (active); in test [3], 28.5%; in [4] it was 20.7%; in test [5] it was 6.04% (active); in test [6], 16.8%. Moreover, the growth in test [7] was 30%; in test [8] it was -11% (active); in test [9] it was -34.3% (active); in test [10], -2.95% (active); in test [11], -33.6% (active); in test [12], 17.8%. Further, the growth is 33.1% in [13]; 59.1% in [14]; 21.5% in test [15]; 51% in test [16]; 16% in test [17]; 51.9% in [18]. In addition, the results for the growth in [19] and in test [20] were 44.9% and 19.9%, respectively.

`Nc1nc(N)c2c(n1)NC(c1cccc(Nc3ccnc4cc(C(F)(F)F)ccc34)c1)CC(c1ccc(Cl)cc1)=N2` (stereo not given): the growth in test [1] is 42.7%; in test [2] it was 50.8%; in test [3], 63.9%; in test [4], 62.7%; in test [5] it was 87.4%; in test [6], 72.7%. For the same compound, the growth in test [7] was 45.5%; in test [8], 82%; in test [9], 19.2%; in test [10] it was 7.52% (active); in test [11], 3.26% (active); in test [12], -1.21% (active). The growth in test [13] was 62.4%; in test [14] it was 105%; in [15] it was 60.1%; in test [16], 64.9%; in test [17], 52.9%; in [18], 26.6%. The growth in test [19] is 62.1%; in [20] it was 54.4%.

On to `C1=C2CCCC3=Cc4ccccc4OC23Oc2ccccc21`, for which the growth was 36% in test [1]; 57.8% in test [2]; 34.4% in test [3]; 43.3% in [4]; 55.4% in [5]; 47.3% in test [6]. The growth was 27.2% in [7]; 5.61% (active) in test [8]; 18.3% in [9]; 17.5% in test [10]; 6.44% (active) in test [11]; 26% in [12]. Besides, the growth is 38.5% in test [13]; 71.1% in test [14]; 52.6% in [15]; 30.8% in test [16]; 44.5% in test [17]; 3.51% (active) in test [18]. For the same compound, the growth in test [19] is 33.4%; in test [20], 11.6%.
